Data on 40 compounds can be found in PubChem BioAssay (NCATS).

“And” between values parts separate entries of the source, which are not always exact repeats. Identical values can stand only once. Results filed as inconclusive are left out. The source made the active and inactive calls. Calls come from the whole dose curve; as a rule, active = well fitted cell-killing curve with a large enough effect; inconclusive = small, poorly fitted or top-dose-only effect, or effect the other way; inactive = no such curve, though single readings can be large or run the other way.
Potency is the fitted concentration of half-maximal effect.

This assay in a line: Viability qHTS for spleen associated tyrosine kinase inhibitor (SYKi) naive MV4-11 cells (AID 1963823). Note: nearly all actives have a fitted effect of over 40% in size. To be noted: MV4-11 AML viability, CellTiter-Glo luminescence, 72 h; series mostly up to 45 µM; viability (% of control): at the top concentration. The text has this: Department of Medicine, Hematology/Oncology
University Hospital Frankfurt, Germany.
Trials have shown promising clinical activity of the selective SYK inhibitor entospletinib in patients with high expressing HOXA9/MEIS1 acute leukemias. As the development of resistance mechanisms is a common problem in the use of targeted drugs, we performed a chemical library screen to identify drug sensitivities in SYK inhibitor resistant AML cells. […] Glucocorticoids are potent immunosuppressants which work in part by inhibiting the transcription of cytokine genes.
Described herein is a viability screen to look for activity in the SYK inhibitor naive cell line against four NCATS compound libraries (MIPE 5.0, NPC, NPACT, and Kinase) totaling 11372 compounds. Active hits were reacquired for confirmation and further secondary assay testing.
SEQUENCE No. (e.g., 1, 2, 3, etc.); […] (e.g., Cells, Incubation, Reagent, etc.); VALUE; DESCRIPTION.
1; Media; 2uL; white, solid-bottom Corning assay plate.
2; Compounds; 23nL; Echo acoustic dispenser.
3; Cell; 5uL; 500 cells per well.
4: Incubation; 72hr; 37 C, 5% CO2, 95% humidity.
5; Reagent; 3uL; CellTiter-Glo reagent (Promega).
6; Incubation; 10min; room temperature.
7; Detection; Luminescence; ViewLux plate reader (PerkinElmer).
NOTES (numbers refer to Sequence numbers above
1. Quantitative high-throughput screening (qHTS) of small molecule compounds was conducted on naive SYKi MV4-11 cell line.
2. Twenty-three nanoliter of small molecule compounds were added to each assay plates using the Echo acoustic dispenser (Beckman Coulter).
3. Cells were seeded into the assay plates at a final density of 500 cells in 5uL of media per well using the Multi-drop Combi dispenser.
4. Plates were covered with stainless steel gasketed lids and incubated for 72 hours at standard cell culture conditions.
5. Viability was assessed by adding 3uL of CellTiter-Glo detection reagent (Promega).
6. Plates were covered with gasket lids and incubated for 10 minutes at room temperature.
7. Luminescence was measured on a ViewLux plate reader (PerkinElmer).
In the case of `CC1(C)CC[C@]23CO[C@@]4(CCC5[C@@]6(C)CC[C@H](O[C@@H]7OC[C@H](O[C@@H]8O[C@H](CO)[C@@H](O)[C@H](O)[C@H]8O[C@@H]8OC[C@@H](O)[C@H](O)[C@H]8O)[C@H](O)[C@H]7O)[C@@](C)(CO)C6CC[C@@]5(C)[C@]4(C)CC2=O)[C@@H]3C1` (stereo not given in full), the Potency is 3.1 µM (active).

For the compound `CC1(C)[C@@H](O)CC[C@]2(C)[C@H]3C(=O)C=C4[C@@H]5C[C@@](C)(C(=O)O)CC[C@]5(C)CC[C@@]4(C)[C@]3(C)CC[C@@H]12`, the Potency entry was “inactive”.

Consider `CC(=O)O[C@@]12CO[C@@H]1C[C@H](O)[C@@]1(C)C(=O)[C@H](O)C3=C(C)[C@@H](OC(=O)[C@H](O)[C@@H](NC(=O)OC(C)(C)C)c4ccccc4)C[C@@](O)([C@@H](OC(=O)c4ccccc4)[C@H]21)C3(C)C`, for which the Potency was 0.0027 µM (active).

Regarding `O=C1CC[C@@H](C(=O)O)N1`, the Potency is 0.0015 µM (active).

For the compound `NCCCC(O)(P(=O)(O)O)P(=O)(O)O`, the Potency entry was “inactive”.

For the compound `Cc1ccc(-c2ncccn2)c(C(=O)N2C[C@H](COc3ccc(F)cn3)CC[C@H]2C)c1`, the “viability (% of control)” value is 42.1% (inactive).

In the case of `CC(C)CCNC(=O)c1ccc2c(c1)nc(Nc1n[nH]c3ccc(-c4ccccc4OC(F)(F)F)cc13)n2C1CCC(O)CC1` (stereo not given), the Potency was 16.4 µM (active).

In the case of `COC(=O)[C@@]1(C)CC[C@]2(C(=O)O[C@@H]3O[C@H](CO)[C@@H](O)[C@H](O)[C@H]3O)CC[C@]3(C)C(=CCC4[C@@]5(C)CC[C@H](O[C@@H]6O[C@H](C(=O)O)[C@@H](O)[C@H](O)[C@H]6O)C(C)(C)C5CC[C@]43C)[C@@H]2C1` (stereo not given in full), the viability (% of control) is 68.6% [at 9.25 µM] (inactive).

For the compound `CC1=C(C/C=C(\C)CCC[C@H](C)CCC[C@H](C)CCCC(C)C)C(=O)c2ccccc2C1=O`, the “viability (% of control)” value is 67.3% (inactive).

With `COc1cc2ncnc(Nc3ccc(O)cc3)c2cc1OC`, the Potency was 3.26 µM (active).

For `CNC12CC3C[C@@](C)(C1)C[C@](C)(C3)C2`, the “viability (% of control)” value was 69.5% (inactive).

In the case of `COC(=O)[C@H](Cc1ccc([N+](=O)[O-])cc1)NC(=O)c1cccc2ccccc12`, the Potency is 5.8 µM (active).

As to `CC(=O)c1c(O)cc2c(c1C)C(=O)CC(O)C2` (stereo not given), the “viability (% of control)” value is 79.9% (inactive).

On to `Cc1ccc(F)c(NC(=O)Nc2ccc(-c3cccc4[nH]nc(N)c34)cc2)c1`, for which the Potency is 0.0166 µM (active).

For `CN(C)c1nc2c(Br)c(Br)c(Br)c(Br)c2[nH]1`, the Potency is 11.6 µM (active).

As for `CC(C)C1(O)C=C2C(=O)CC3C(C)(C(=O)O)CCCC3(C)C2CC1` (stereo not given), the “viability (% of control)” value was 72.9% (inactive).

As for `COc1c2c(c(C)c3c1C(=O)OC3)O[C@@]1(C)C[C@@H](O)[C@]34O[C@](OC)(CC[C@]3(C)[C@H]1C2)OC4(C)C`, the “viability (% of control)” value is 49.9% [at 17.3 µM] (inactive).

In the case of `O=C(NNc1ccccc1)c1ccncc1`, the Potency entry is “inactive”.

Take `CC#C[C@@H](CC(=O)O)c1ccc(OCc2cccc(-c3ccc(C(F)(F)F)cc3)c2)cc1`: the Potency is 18.6 µM (active).

In the case of `CC(=O)C=C=C1C(C)(C)CC(O[C@@H]2O[C@H](CO)[C@@H](O)[C@H](O)[C@H]2O)CC1(C)O` (stereo not given in full), the “viability (% of control)” value was 95.9% (inactive).

Regarding `C=C1C(=O)O[C@@H]2C[C@@]3(C)C[C@@H](O)C[C@H](C)C3=C[C@H]12`, the Potency is 5.17 µM (active).

For `N#CCC(=O)NN`, the “viability (% of control)” value was 116% (inactive).

Regarding `Cc1cc2c(OCC(CNC(C)(C)C)OC(=O)c3ccccc3)cccc2[nH]1` (stereo not given), the “viability (% of control)” value was 84.4% (inactive).

`CN1Cc2cc(C(=O)N3CCC(C4CCNCC4)CC3)ccc2NC(CC(=O)O)C1=O` (stereo not given): the “viability (% of control)” value was 82.9% (inactive).

With `O=C(O)CN1C(=O)c2cccc3cccc(c23)C1=O`, the “viability (% of control)” value was 73% (inactive).

In the case of `C/C=C/C=C/C=C/C(=O)O[C@@H]1C=C(CO)[C@](O)(CO)[C@@]2(C)CCCC(C)(C)[C@H]12`, the Potency was 16.1 µM (active).

As to `CC(C)(C)NCC(O)c1cc(O)cc(O)c1` (stereo not given), the “viability (% of control)” value is 41.3% (inactive).

For `C/C=C1/[C@H](O[C@@H]2O[C@H](CO)[C@@H](O)[C@H](O)[C@H]2O)OC=C(C(=O)OC)[C@H]1CC(=O)O[C@@H]1O[C@H](CO)[C@@H](O)[C@H](O)[C@H]1O`, the “viability (% of control)” value was 96.3% [at 17.3 µM] (inactive).

Turning to `O=C(/C=C/c1ccc(O)c(O)c1)O[C@@H]1[C@@H](O)[C@H](OC2CCCCC2O)O[C@H](CO)[C@H]1O` (stereo not given in full), the “viability (% of control)” value is 86.9% [at 17.3 µM] (inactive).

Regarding `CCCCCOC(=O)Nc1nc(=O)n([C@@H]2O[C@H](C)[C@@H](O)[C@H]2O)cc1F`, the Potency result is “inactive”.

With `OC1(c2ccc(Cl)c(C(F)(F)F)c2)CCN(CCCC(c2ccc(F)cc2)c2ccc(F)cc2)CC1`, the Potency was 2.66 µM (active) and 3.66 µM (active).

As for `Nc1nc(Cl)nc2c1ncn2[C@@H]1O[C@H](CO)[C@@H](O)[C@@H]1F`, the Potency was 106 nM (active) and 263 nM (active).

Take `CCc1c2c(nc3ccc(OC(=O)N4CCC(N5CCCCC5)CC4)cc13)-c1cc3c(c(=O)n1C2)COC(=O)[C@]3(O)CC`: the Potency is 2.99 µM (active) and 263 nM (active).

As for `Nc1ccc(C(=O)c2cc3c(ccc4ccccc43)[nH]2)cc1`, the Potency was 4.28 µM (active).

As to `Cc1cn2c(n1)Cc1ccc(Cl)cc1C(c1ccc(N)cc1)=N2`, the Potency is 14.6 µM (active).

Consider `Cc1cc(C(=O)NOCCO)c(Nc2ccc(I)cc2F)n(C)c1=O`, for which the Potency was 0.0525 µM (active).

On to `CC(C)C1CCC(C(=O)N[C@@H](Cc2ccccc2)C(=O)O)CC1` (stereo not given in full), for which the “viability (% of control)” value is 70% (inactive).

`Cc1cccc(C#Cc2cc(F)cc(C#N)c2)n1`: the “viability (% of control)” value was 48.6% (inactive).

Regarding `CCOC(=O)CCNc1cc(N2CCc3ccccc3CC2)nc(-c2cccnc2)n1`, the “viability (% of control)” value was 68.3% (inactive).

For the compound `CNC(=O)COC(=O)NCCC1CCN(c2cccc(C)n2)CC1`, the “viability (% of control)” value was 73.7% (inactive).
